From PubChem BioAssay AID1159580 (chemical genetic matrix, 2015)
Hit rate of the full screen: of about 5,500 compounds, about 2,000 (36%) were called active. Another 18% or so got no clear call; they are omitted. The list shows a part of the results. Values without a mark were called inactive. Rule as the data show it: active = normalized growth mostly below about 0.91 (no sharp cut-off); inconclusive = no clear call, values can overlap the other calls; inactive = mostly above about 0.92.

Assay: chemical genetic growth profiling, strain panel (AID 1159580);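 also: tested at 20 µM; growth read once vehicle control cultures reached saturation at 30 °C; 1 = growth at the plate median or of vehicle wells; lower values mean less growth of the strain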
Conditions: S. cerevisiae deletion strains, growth OD
[1] = locus YGR078C, strain PAC10, stronger effect = lower value
[2] = locus YHR030C, strain SLT2, stronger effect = lower value
[3] = locus YMR263W, strain SAP30, stronger effect = lower value
[4] = locus YNL153C, strain GIM3, stronger effect = lower value

CC(=O)c1ccc(S(=O)(=O)NC(=O)NC2CCCCC2)cc1
normalized growth (locus YAL040C, strain CLN3, stronger effect = lower value): 1.06
normalized growth (locus YER002W, strain NOP16, stronger effect = lower value): 0.998
normalized growth [1]: 0.99
normalized growth [2]: 0.959
normalized growth (locus YHR079C, strain IRE1, stronger effect = lower value): 0.963
normalized growth (locus YJL095W, strain BCK1, stronger effect = lower value): 1.02
normalized growth (locus YJR066W, strain TOR1, stronger effect = lower value): 0.918
normalized growth (locus YLR113W, strain HOG1, stronger effect = lower value): 0.995
normalized growth [3]: 0.987
normalized growth [4]: 0.95
normalized growth (locus YNL175C, strain NOP13, stronger effect = lower value): 0.983
normalized growth (locus YNL183C, strain NPR1, stronger effect = lower value): 0.937
normalized growth (locus YNL197C, strain WHI3, stronger effect = lower value): 0.986
normalized growth (locus YNL224C, strain SQS1, stronger effect = lower value): 1.01
normalized growth (locus YOR083W, strain WHI5 (second series), stronger effect = lower value): 1
normalized growth (locus YOR231W, strain MKK1, stronger effect = lower value): 0.967
normalized growth (locus YPL256C, strain CLN2, stronger effect = lower value): 0.965

CCOC(=O)/C(C#N)=C/N=C(N/N=C\c1c(Cl)cccc1Cl)SC
normalized growth (locus YAL013W, strain DEP1, stronger effect = lower value): 0.98
normalized growth (locus YBR229C, strain ROT2, stronger effect = lower value): 1.02
normalized growth (locus YCL061C, strain MRC1, stronger effect = lower value): 1.06
normalized growth (locus YDL101C, strain DUN1, stronger effect = lower value): 1.04
normalized growth (locus YDR150W, strain NUM1, stronger effect = lower value): 1.03
normalized growth (locus YEL061C, strain CIN8, stronger effect = lower value): 0.8 (active)
normalized growth [1]: 0.996
normalized growth [2]: 0.687 (active)
normalized growth (locus YHR087W, strain rtc3, stronger effect = lower value): 1.01
normalized growth (locus YJL187C, strain SWE1, stronger effect = lower value): 0.998
normalized growth (locus YJR043C, strain POL32, stronger effect = lower value): 1.04
normalized growth (locus YJR075W, strain HOC1, stronger effect = lower value): 1.02
normalized growth (locus YKL190W, strain CNB1, stronger effect = lower value): 0.926 (active)
normalized growth (locus YLR039C, strain RIC1, stronger effect = lower value): 0.771 (active)
normalized growth (locus YLR058C, strain SHM2 (second series), stronger effect = lower value): 0.989
normalized growth (locus YLR085C, strain ARP6, stronger effect = lower value): 0.845
normalized growth (locus YLR262C, strain YPT6, stronger effect = lower value): 0.796 (active)
normalized growth (locus YML094W, strain GIM5, stronger effect = lower value): 0.901
normalized growth (locus YMR219W, strain ESC1, stronger effect = lower value): 1.01
normalized growth [3]: 1.01
normalized growth (locus YMR307W, strain GAS1, stronger effect = lower value): 0.799
normalized growth [4]: 1.03
normalized growth (locus YNL298W, strain CLA4 (second series), stronger effect = lower value): 0.795 (active)
normalized growth (locus YNL322C, strain KRE1, stronger effect = lower value): 0.968
normalized growth (locus YNR030W, strain Alg12, stronger effect = lower value): 0.863 (active)
normalized growth (locus YPL055C, strain LGE1, stronger effect = lower value): 0.956
normalized growth (locus YPL241C, strain CIN2, stronger effect = lower value): 0.764 (active)
normalized growth (locus YPR135W, strain CTF4, stronger effect = lower value): 0.795
